Test [1] addresses T1, hADAR2d (ADAR2 deaminase domain, hADAR2-D WT) (Homo sapiens).
T1 chain: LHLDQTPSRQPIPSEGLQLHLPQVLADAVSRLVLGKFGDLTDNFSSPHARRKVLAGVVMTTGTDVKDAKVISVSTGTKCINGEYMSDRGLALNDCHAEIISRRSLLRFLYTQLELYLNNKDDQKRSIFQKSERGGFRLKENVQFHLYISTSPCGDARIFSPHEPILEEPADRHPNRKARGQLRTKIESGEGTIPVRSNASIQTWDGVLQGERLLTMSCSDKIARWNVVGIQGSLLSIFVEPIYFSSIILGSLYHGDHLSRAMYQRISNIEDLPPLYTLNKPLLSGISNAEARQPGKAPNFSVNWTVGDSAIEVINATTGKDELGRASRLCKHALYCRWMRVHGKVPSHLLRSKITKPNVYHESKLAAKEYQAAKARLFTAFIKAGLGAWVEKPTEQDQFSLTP
Briefly: rate stated as similar to substrate b. To be noted: tags: Ni-NTA purified (His10, TEV site); label: internal 32P. The method, then:
This reconstituted solution was heated to 65° C. for 5 minutes. After the solution was slowly cooled to room temperature, 1.5 μL of RNasin ([…]), 5 μL of 4 mM ATP, and 1 μL of T4 DNA ligase (400 U/μL) were added to the solution so that the final reaction volume was 20 μL . The reaction was incubated at 30° C. for 2 hours, then 2 μL of 40 μM trap DNA were added to the splint ligation reaction. The splint ligation products were purified as described above. Purified ³²P labeled top strand was hybridized with the corresponding bottom strand 24-nt oligonucleotide as described above. Deamination reactions were carried out as previously described (21) with the following modifications. For the partially 2′-deoxy-modified substrates, the final reaction volume was 10 μL. The final enzyme concentration was 300 nM. The final RNA concentration was 10 nM. The final reaction solution contained 16 mM Tris-HCl, pH 7.4, 3.3% glycerol, 1.6 mM EDTA, 0.003% NP-40, 60 mM KCl, 7.1 mM NaCl, 0.5 mM DTT, 160 units/mL RNasin, and 1 μg/mL yeast tRNA. Reactions were quenched by adding 190 μL 95° C. nuclease-free water followed by incubation at 95° C. for 5 minutes. […] The TLC was visualized by exposure to storage phosphor imaging plates (Molecular Dynamics) on a Typhoon phosphorimager (Molecular Dynamics) and quantified by volume integration using ImageQuant software (Molecular Dynamics). […]

Test [2] deals with T1, hADAR2d (ADAR2 deaminase domain, …). Briefly: deamination rate, 300 nM enzyme. To be noted: tags: Ni-NTA purified (His10, TEV site); label: internal 32P. How it is done: For the partially 2′-deoxy-modified substrates, the final reaction volume was 10 μL. The final enzyme concentration was 300 nM. The final RNA concentration was 10 nM. The final reaction solution contained 16 mM Tris-HCl, pH 7.4, 3.3% glycerol, 1.6 mM EDTA, 0.003% NP-40, 60 mM KCl, 7.1 mM NaCl, 0.5 mM DTT, 160 units/mL RNasin, and 1 μg/mL yeast tRNA. Reactions were quenched by adding 190 μL 95° C. nuclease-free water followed by incubation at 95° C. for 5 minutes. Deaminated products were purified by phenol-chloroform extraction and ethanol precipitation. The product-containing solution was lyophilized to dryness and suspended in 50 μL of 1×TE solution, followed by digestion with nuclease P1. The resulting 5′-mononucleotides were resolved by thin-layer chromatography (TLC, Macherey-Nagel) (22). The TLC was visualized by exposure to storage phosphor imaging plates (Molecular Dynamics) on a Typhoon phosphorimager (Molecular Dynamics) and quantified by volume integration using ImageQuant software (Molecular Dynamics). […] Statistical significance between groups was determined by t tests using QuickCalcs (GraphPad Software). hADAR2 wt deamination was carried out twice, deamination with other proteins was carried out in triplicate.

B1: partially deoxy duplex (substrate c) (mixed)
RNA 1: GCUCGCGAUGCUAGAGGGCUCUGC
RNA 2: GCAGAGCCCCCCAGCAUCGCGAGC
modifications: 2'-deoxy at top UAGA
In test [1], B1 yielded a binding signal of around 15 fold slower than N1.

B2: partially deoxy duplex (substrate b) (mixed)
RNA 1: GCUCGCGAUGCUAGAGGGCUCUGC
RNA 2: GCAGAGCCCCCCAGCAUCGCGAGC
modifications: 2'-deoxy at top UAGA and at bottom C opposite edited A
Molecule B2 displayed a relative deamination rate in test [2] of around 15 fold slower than N1.

Source of the values: US20200407704, “FUSION PROTEINS AND METHODS FOR SITE-DIRECTED GENOME EDITING” (The Regents of the University of California, published 2020).
